From PubChem BioAssay
tim23-1 inh: growth inhibitors of tim23-1 mutant yeast; S. cerevisiae tim23-1 growth, BacTiter-Glo luminescence, 24 h; inhibition, % at 20 µM; 330,000 tested, 1.3% active; AID 463212;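 active means growth inhibition of the mutant yeast at or above 50%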;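 further: temperature-sensitive mutant grown at 25 °C; plate controls were DMSO-treated mutant yeast for no effect and medium wells lacking yeast for full effect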
Rce1 inhib: inhibitors of yeast Ras-converting enzyme. Q03530. calls only. AID 2563. yeast membranes, quenched prenylated peptide cleavage fluorescence. 290,000 tested, 0.27% active;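 active means fall in fluorescence gain of 50% or more versus controls, with final raw signal at or below 3038400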;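 further: plate controls were neutral control wells for no effect and wells lacking membranes for full effect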
Target sequence (Q03530 whole entry, looked up): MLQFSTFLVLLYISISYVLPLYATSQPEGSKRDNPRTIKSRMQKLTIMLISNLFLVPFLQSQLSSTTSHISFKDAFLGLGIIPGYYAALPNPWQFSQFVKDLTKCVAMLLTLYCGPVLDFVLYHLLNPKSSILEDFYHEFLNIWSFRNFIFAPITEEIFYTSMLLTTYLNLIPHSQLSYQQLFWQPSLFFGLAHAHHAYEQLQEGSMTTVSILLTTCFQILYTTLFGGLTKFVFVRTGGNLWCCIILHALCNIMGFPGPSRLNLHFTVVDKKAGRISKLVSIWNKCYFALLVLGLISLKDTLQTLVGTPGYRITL
TIM10 inh: growth inhibitors of TIM10 yeast strain. S. cerevisiae TIM10 strain growth, BacTiter-Glo luminescence, 24 h. 330,000 tested, 1.4% active. inhibition, % at 10 µM;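 active means inhibition of 40% or more at the single tested concentration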;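 further: wild-type TIM10 isogenic control strain grown at permissive 25 °C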
tim10-1 inh: growth inhibitors of tim10-1 mutant yeast; S. cerevisiae tim10-1 ts strain growth, BacTiter-Glo, 24 h; inhibition, % at 20 µM; 330,000 tested, 2.2% active; AID 463190;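 active means inhibition of at least 40%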;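 further: mutant grown at 25 °C; 0% = DMSO wells with yeast and 100% = wells holding no yeast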
PfHsp90 yeast 2: growth inhibition of yeast expressing Plasmodium Hsp90; S. cerevisiae expressing PfHsp90, BacTiter-Glo ATP, 48 h; yeast lacking PDR1 and PDR3 efflux regulators; inhibition, % at 9.4 µM; 310,000 tested, 0.32% active; AID 504621;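 active means every replicate shows inhibition above about 80%, whatever the replicate mean, limit read from the data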;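 further: 0% = DMSO neutral controls and 100% = 20 µM radicicol positive controls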
tim10-1 conf: tim10-1 yeast growth inhibition, confirmed; shares compounds with tim10-1 inh; S. cerevisiae tim10-1 ts strain growth, BacTiter-Glo, 24 h; inhibition, % at 20 µM; 7,400 tested, 56% active;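 active means inhibition of yeast growth at or above a set limit in either of two repeat tests at 20 µM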;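 further: tim10-1 mutant grown at permissive 25 °C to find synthetic lethal compounds; 0% = DMSO yeast wells and 100% = medium wells without yeast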
Active calls of the source: *; i = inactive; ? = inconclusive; . = not tested or not shown. A selection: hits, their analogues and other compounds. The true share with any hit is near 3.7%.

SMILES	tim23-1 inh	Rce1 inhib	TIM10 inh	tim10-1 inh	PfHsp90 yeast 2	tim10-1 conf
O=C(Nc1nc2c(Cl)cccc2s1)C1CC1	46.1	i	-18.4	55.7*	32.4	-9.6
Cc1nn(-c2ccccc2)c(N2CCCC2)c1/C=N/NC(=S)Nc1ccccc1C(F)(F)F	22.1	i	24.1	41.3*	-30.1	23.8
Cc1ccc(C(=O)Nc2c(C)cc(C)c3cccnc23)cc1	22.6	i	16.1	12.5	-33.6	.
CCOC(=O)Cc1csc(NC(=S)NC(=O)C(C)(C)C)n1	33.8	i	17.3	41.2*	-7.5	18.2
CCCCn1c(N)c(N(CCOC)C(=O)CC2CCCCC2)c(=O)[nH]c1=O	.	.	.	.	1.1	.
CCCCSCCCNC(=O)Nc1ccc(C)c(C)c1	31.3	i	1.3	46.8*	.	15.3
COc1ccc(C)cc1S(=O)(=O)Nc1ccc2c(c1)N(C(C)=O)CCC2	11.6	i	14.3	-1.4	-12.9	.
CC(C)Oc1ccc(Cl)cc1Nc1nc(NCCO)nc(N2CCCC2)n1	40.3	i	14.5	41.0*	-30.0	7.6
O=[N+]([O-])c1ccccc1S(=O)(=O)NCCSc1ccccc1	29.8	i	-16.5	11.1	-15.5	.
CC/C(=N\Nc1ccccc1[N+](=O)[O-])c1ccc(O)cc1	38.1	i	39.7	56.8*	-43.0	39.4*
COC(=O)c1nc(N)sc1C	0.6	i	12.3	10.5	6.3	.
COc1ccc(-c2c(C)nn3c(NC4CCCC4)cc(C)nc23)cc1OC	42.5	i	9.1	43.6*	-22.9	22.9
COc1ccc(OC)c(-c2cc(C(=O)N3CCc4ccccc4C3)no2)c1	38.4	i	22.8	41.0*	.	26.8
CCOc1cc(/C=N\Nc2nc(Nc3ccccc3)nc(N3CCOCC3)n2)ccc1OC(=O)c1ccco1	19.7	i	27.5	42.3*	-66.2	26.9
COc1cccc(NC(=O)C2COc3ccccc3O2)c1 (configuration not stated)	19.6	i	8.2	14.4	-8.5	.
COc1cc(/C=N/Nc2nc(C)cc(C)n2)ccc1OC(=O)c1ccco1	5.3	i	12.8	37.9	-6.0	.
NNC(=O)c1[nH]c2ccccc2c1-c1ccccc1	49.8	i	24.9	42.0*	-9.5	34.9*
CCN(CC)S(=O)(=O)c1ccc(C(=O)NC2=C(C(=O)OC)SCC2)cc1	25.6	i	23.4	41.8*	-45.8	31.2
Cc1cc(C)n(/N=C/c2ccc(C(C)C)cc2)c(=O)c1C#N	32.1	i	7.6	26.0	-6.2	.
COc1ccccc1C(=O)Nc1ccccc1SC(=O)c1ccccc1OC	42.1	i	39.0	42.5*	-39.6	36.9*
O=C(NCc1cccnc1)c1cc(Sc2cccc(Cl)c2)nc2ccccc12	18.4	i	5.8	22.7	-17.6	.
Cc1csc(NC(=O)c2nc(-c3ccccc3)n(-c3ccccc3)n2)n1	47.6	i	22.6	51.0*	-9.1	41.4*
Cn1ncc(Cl)c1C(=O)NCC1CCCO1 (configuration not stated)	-7.1	i	-1.4	4.3	0.0	.
C=CC[C@]12C=C(OC)C(=O)C(OC)=C1O[C@@H](c1ccc3c(c1)OCO3)[C@H]2C	24.2	i	8.5	15.3	.	.
CCOC(=O)N1CCN(Cc2ccccc2Cl)CC1	8.8	.	5.7	-5.8	-16.6	.
SMILES	tim23-1 inh	Rce1 inhib	TIM10 inh	tim10-1 inh	PfHsp90 yeast 2	tim10-1 conf
O=C(NC(=S)NNC(=O)c1cnccn1)c1ccc(F)cc1	17.0	i	2.8	-30.6	-64.7	.
COC(=O)c1ccccc1NC(=O)C1CCCN(S(=O)(=O)c2ccccc2)C1 (configuration not stated)	39.5	i	8.8	40.2*	-1.4	28.6
O=C(CCN1CCN(c2ccccc2)CC1)c1ccc(Br)cc1	17.3	i	-9.7	44.7*	-3.7	29.1
N/C(=N\OC(=O)C12CC3CC(CC(C3)C1)C2)c1ccncc1	35.9	i	28.4	45.4*	.	30.2
CC(C)N=C1NN=C(c2cccs2)C(CC(=O)O)S1 (configuration not stated)	12.7	i	-3.2	16.5	11.8	.
CN(C)C(=C(C#N)C#N)N1CCN(c2ccc(Cl)cc2)CC1	0.6	i	-1.7	8.8	-22.6	.
Cc1nn2c(N3CCN(C(=O)c4ccco4)CC3)cc(C(C)(C)C)nc2c1-c1ccccc1	43.7	i	22.3	49.5*	.	25.8
Cc1nc2sccn2c(=O)c1S(=O)(=O)N1CCN(c2cccc(C(F)(F)F)c2)CC1	38.1	i	29.4	41.8*	-29.0	27.1
Cc1cc(C(F)(F)F)n(-c2nc(C(=O)N/N=C/c3ccc(F)cc3)cs2)n1	11.6	i	14.5	42.1*	.	20.4
C=C(C)CSc1nc2nc(C)c(Br)cc2[nH]1	15.9	i	25.7	17.5	-7.8	.
O=[N+]([O-])c1ccccc1N/N=C/c1c[nH]c2ccccc12	32.8	i	33.3	69.2*	10.1	56.8*
COc1cccc(N2[C@@H](CC(C)=O)c3ccc(/C=C/C(C)=O)cc3S2(=O)=O)c1	32.7	i	34.0	43.8*	.	34.2*
CCOC(=O)N1CCN(C2=C(NS(=O)(=O)c3ccccc3)C(=O)c3ccccc3C2=O)CC1	34.3	i	24.8	54.6*	-24.2	15.2
CCOC(=O)Nc1ccc2nc(Sc3ccc(Cl)cc3)sc2c1	26.6	i	20.4	42.1*	-0.6	33.5*
COc1cc(C(=S)N2CCCC2)ccc1OCc1ccc(C)cc1	11.9	i	-27.1	-19.7	-2.1	.
Cc1cccc(Oc2coc3cc(O)ccc3c2=O)c1	33.7	i	19.4	47.8*	0.3	15.4
CCC(C(=O)c1ccc(O)cc1)c1ccccc1 (configuration not stated)	24.3	i	19.7	45.7*	-5.1	27.9
Cc1ccc(C(=O)N2CCCC(N3CCN(c4cccc(C(F)(F)F)c4)CC3)C2)s1 (configuration not stated)	34.9	i	17.7	42.0*	-9.8	21.1
CCN(C(=O)COC(=O)CCS(=O)(=O)c1ccccc1)c1c(N)n(Cc2ccccc2)c(=O)[nH]c1=O	.	.	.	.	-13.6	.
COc1ccc(C2=NN(c3ccc(C=O)cc3)C(c3ccccc3)C2)cc1 (configuration not stated)	20.2	?	19.4	13.6	.	.
Cc1ccc(C(=O)N2CCN(c3ccc(C(F)(F)F)cn3)CC2)c(C)c1	48.6	i	20.3	43.8*	1.5	30.1
Cc1cc(C)nc(NS(=O)(=O)c2ccc(NC(=O)C3(c4ccc([N+](=O)[O-])cc4)CCCC3)cc2)n1	11.5	i	6.2	6.9	4.5	.
CN1CCN(C(=S)NC(=O)/C=C/c2cccc3ccccc23)CC1	18.6	i	18.5	51.1*	-16.5	9.3
